{
  "source": "PubChem BioAssay (NCATS)",
  "note": "Records with an inconclusive call do not appear. A number with no mark means an inactive call. The source made the active and inactive calls. The call rests on the fitted dose curve; in most records, active means well fitted cell-killing curve with a large enough effect; inconclusive means small, poorly fitted or top-dose-only effect, or effect the other way; inactive means flat fitted curve, though single readings scatter. On the % scale 0 is the no-effect control and ±100 the full control effect; potency means the concentration at half of the fitted maximal effect.",
  "data": [
    {"system": "OV90", "assay": "Primary qHTS to identify gynecologic anti-cancer compounds using libraries of approved drugs and bioactive compounds (AID 1345084); further: nearly all actives have a fitted effect of over 55% in size", "details": "Gynecologic cancer cell panel viability, ATPlite luminescence, 48 h; series mostly up to 57.5 µM; activity change, negative = cytotoxicity: at the top concentration", "outline": "(§1)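 Five-point cytotoxicity, 48 h drug exposure at 37 C, 5% CO2, on cells seeded 16 h beforehand. ATP content read by ATPlite luminescence.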", "units": {"activity change, negative = cytotoxicity": "%"}, "values": [
      {"compound": "COc1cc2nc(-c3cc(F)ccc3O)nc(N[C@@H]3CNC[C@H]3C(C)(C)O)c2cc1OC", "activity change, negative = cytotoxicity": -1.51},
      {"compound": "COc1cc(-c2cc(-c3cccc(O)c3)cnc2N)cc(OC)c1OC", "activity change, negative = cytotoxicity": -9.71},
      {"compound": "COc1c(N2CC3CCCNC3C2)c(F)cc2c(=O)c(C(=O)O)cn(C3CC3)c12", "note": "(stereo not given)", "activity change, negative = cytotoxicity": -0.834},
      {"compound": "COc1ccc(Cl)cc1[C@@]1(F)C(=O)Nc2cc(C(F)(F)F)ccc21", "activity change, negative = cytotoxicity": 4.04},
      {"compound": "COc1ccc(-c2c(C)c(C(=O)NN3CCCCC3)nn2-c2ccc(Cl)cc2Cl)cc1", "activity change, negative = cytotoxicity": 2.76},
      {"compound": "C[C@H](NC(=O)C(C)(C)Oc1ccc(C(F)(F)F)cn1)[C@@H](Cc1ccc(Cl)cc1)c1cccc(C#N)c1", "activity change, negative = cytotoxicity": 3.29}
    ]},
    {"system": "PA-1", "assay": "Primary qHTS to identify gynecologic anti-cancer compounds using libraries of approved drugs and bioactive compounds (AID 1345084); further: nearly all actives have a fitted effect of over 55% in size", "details": "Gynecologic cancer cell panel viability, ATPlite luminescence, 48 h; series mostly up to 57.5 µM; activity change, negative = cytotoxicity: at the top concentration", "outline": "as §1", "values": [
      {"compound": "CC(=O)N1CCN([C@H]2CCN(C(=O)N(C)[C@H](C)c3cc(C(F)(F)F)cc(C(F)(F)F)c3)[C@@H](c3ccc(F)cc3C)C2)CC1", "activity change, negative = cytotoxicity": "-1.59%"},
      {"compound": "Nc1ccc(N)c([N+](=O)[O-])c1", "activity change, negative = cytotoxicity": "-3.17% [at 116 µM]"},
      {"compound": "COc1ccccc1-c1c[nH]c2ncc(-c3cncc(C(=O)N(C)C)c3)cc12", "Potency": "31.6 µM (active)"},
      {"compound": "Fc1ccccc1CNCc1ccc(-c2ccnc3[nH]ccc23)cc1", "activity change, negative = cytotoxicity": "-0.18%"},
      {"compound": "CCCCc1nc(C)c(CC(=S)N(C)C)c(=O)n1Cc1ccc(-c2ccccc2-c2nn[nH]n2)cc1", "activity change, negative = cytotoxicity": "-3.23%"},
      {"compound": "CC[C@H]1OC(=O)[C@H](C)[C@@H](O[C@H]2C[C@@](C)(OC)[C@@H](O)[C@H](C)O2)[C@H](C)[C@@H](O[C@@H]2O[C@H](C)C[C@H](N(C)C)[C@H]2O)[C@](C)(O)C[C@@H](C)/C(=N/OCOCCOC)[C@H](C)[C@@H](O)[C@]1(C)O", "activity change, negative = cytotoxicity": "11.2%"},
      {"compound": "C=C1C(=O)O[C@@H]2/C=C(/C)CC3C=C(C[C@H](OC(=O)/C(C)=C\\C)[C@@H]12)C(=O)O3", "note": "(stereo not given in full)", "activity change, negative = cytotoxicity": "-3.27% [at 38.5 µM]"},
      {"compound": "COc1ccc2c(c1)CN(C(=O)CCN1CCC(Cc3ccccc3)CC1)CCS2", "activity change, negative = cytotoxicity": "-26.5% [at 25.3 µM]"},
      {"compound": "COc1ccc(-c2nc(-c3cc(C(F)(F)F)cc(C(F)(F)F)c3)n(Cc3ccc(C(N)=O)cc3)c2-c2ccc(OC)cc2)cc1", "activity change, negative = cytotoxicity": "-1.09%"},
      {"compound": "CNc1cc(OC)c(C(=O)N[C@@H]2CCN(Cc3ccccc3)[C@@H]2C)cc1Cl", "activity change, negative = cytotoxicity": "3.21%"},
      {"compound": "CC(=O)Nc1ccc(C(=O)Nc2ccccc2N)cc1", "Potency": "7.08 µM (active)"},
      {"compound": "CCOC(=O)CCC(=O)O[C@H]1[C@H](O[C@@H]2[C@@H](C)[C@H](O[C@H]3C[C@@](C)(OC)[C@@H](O)[C@H](C)O3)[C@@H](C)C(=O)O[C@H](CC)[C@@](C)(O)[C@H](O)[C@@H](C)C(=O)[C@H](C)CC2(C)O)O[C@H](C)C[C@@H]1N(C)C", "note": "(stereo not given in full)", "activity change, negative = cytotoxicity": "10.2%"},
      {"compound": "Cc1cc(CN)cc(C)c1NC(=O)c1ccc(-c2cc(Cl)ccc2Cl)o1", "activity change, negative = cytotoxicity": "3.83%"},
      {"compound": "C=C1C(=O)O[C@@H]2C[C@@]3(C)CCC[C@H](C)C3=C[C@H]12", "activity change, negative = cytotoxicity": "-14%"},
      {"compound": "C=C1C(=O)O[C@@H]2[C@H]1[C@H](O)C[C@]1(C)[C@@H](O)CC=C(C)[C@@H]21", "activity change, negative = cytotoxicity": "-0.819%"},
      {"compound": "CC(C)c1ccc(NC(=O)C(c2ccccc2)N(C)C(=O)Cc2c[nH]c3ccccc23)cc1", "note": "(stereo not given)", "activity change, negative = cytotoxicity": "-13.4%"},
      {"compound": "Cc1cc(C)c(NC(=O)N(Cc2ccc3c(c2)Cc2ccccc2-3)C2CCCCCC2)c(C)c1", "activity change, negative = cytotoxicity": "-0.135%"},
      {"compound": "CN(Cc1ccc(C(=O)O)cc1)c1ccc(OCc2c(-c3c(Cl)cccc3Cl)noc2C2CC2)nc1C(F)(F)F", "activity change, negative = cytotoxicity": "19%"},
      {"compound": "C[N+]1(C)[C@@H]2CC[C@H]1CC(OC(=O)C(O)c1ccccc1)C2", "note": "(stereo not given in full)", "activity change, negative = cytotoxicity": "5.69%"},
      {"compound": "CCOc1ccc(-c2nc(-c3cccc4c3CCC4NCCO)no2)cc1OCC", "note": "(stereo not given)", "activity change, negative = cytotoxicity": "-0.525%"},
      {"compound": "CCC(=O)c1cc(-c2ccc(Cl)cc2)n(-c2ccc(S(N)(=O)=O)cc2)c1C", "activity change, negative = cytotoxicity": "-10.2%"},
      {"compound": "COc1cc2nc(-c3cc(F)ccc3O)nc(N[C@@H]3CNC[C@H]3C(C)(C)O)c2cc1OC", "activity change, negative = cytotoxicity": "-2.02%"},
      {"compound": "O=C(/C=C/n1cnc(-c2cc(C(F)(F)F)cc(C(F)(F)F)c2)n1)NNc1cnccn1", "Potency": "10 µM (active)"},
      {"compound": "COc1cc(-c2cc(-c3cccc(O)c3)cnc2N)cc(OC)c1OC", "activity change, negative = cytotoxicity": "-17.8%"},
      {"compound": "COc1c(N2CC3CCCNC3C2)c(F)cc2c(=O)c(C(=O)O)cn(C3CC3)c12", "note": "(stereo not given)", "activity change, negative = cytotoxicity": "10.8%"},
      {"compound": "COc1ccc(-c2c(C)c(C(=O)NN3CCCCC3)nn2-c2ccc(Cl)cc2Cl)cc1", "activity change, negative = cytotoxicity": "0.58%"},
      {"compound": "C[C@H](NC(=O)C(C)(C)Oc1ccc(C(F)(F)F)cn1)[C@@H](Cc1ccc(Cl)cc1)c1cccc(C#N)c1", "activity change, negative = cytotoxicity": "-3.13%"}
    ]},
    {"system": "SKOV3", "assay": "Primary qHTS to identify gynecologic anti-cancer compounds using libraries of approved drugs and bioactive compounds (AID 1345084); further: nearly all actives have a fitted effect of over 55% in size", "details": "Gynecologic cancer cell panel viability, ATPlite luminescence, 48 h; series mostly up to 57.5 µM; activity change, negative = cytotoxicity: at the top concentration", "outline": "as §1", "values": [
      {"compound": "CC(=O)N1CCN([C@H]2CCN(C(=O)N(C)[C@H](C)c3cc(C(F)(F)F)cc(C(F)(F)F)c3)[C@@H](c3ccc(F)cc3C)C2)CC1", "activity change, negative = cytotoxicity": "-47.6%"},
      {"compound": "Nc1ccc(N)c([N+](=O)[O-])c1", "activity change, negative = cytotoxicity": "-0.446% [at 116 µM]"},
      {"compound": "C=C1C(=O)O[C@@H]2C[C@@H](C)[C@]34C[C@]5(C(=O)O[C@H]6CC(C)=C([C@H](C)CCCO)[C@H](OC(=O)C(C)CC)[C@H]65)[C@@H](C(C)=C3C[C@@H]12)[C@H]4OC(C)=O", "note": "(stereo not given in full)", "activity change, negative = cytotoxicity": "-7.2% [at 25.3 µM]"},
      {"compound": "Fc1ccccc1CNCc1ccc(-c2ccnc3[nH]ccc23)cc1", "activity change, negative = cytotoxicity": "-2.16%"},
      {"compound": "CC[C@H]1OC(=O)[C@H](C)[C@@H](O[C@H]2C[C@@](C)(OC)[C@@H](O)[C@H](C)O2)[C@H](C)[C@@H](O[C@@H]2O[C@H](C)C[C@H](N(C)C)[C@H]2O)[C@](C)(O)C[C@@H](C)/C(=N/OCOCCOC)[C@H](C)[C@@H](O)[C@]1(C)O", "activity change, negative = cytotoxicity": "8.54%"},
      {"compound": "C[C@@H](CN1CCC(n2c(=O)[nH]c3cc(Cl)ccc32)CC1)NC(=O)c1ccc2ccccc2c1", "activity change, negative = cytotoxicity": "3.68%"},
      {"compound": "CC1=CC(=O)[C@@]2(C(C)C)C[C@@H]12", "activity change, negative = cytotoxicity": "9.73%"},
      {"compound": "CN(C)CC(=O)Nc1ccc2[nH]c(=O)c3ccccc3c2c1", "activity change, negative = cytotoxicity": "-7.23%"},
      {"compound": "C=C1C(=O)O[C@@H]2/C=C(/C)CC3C=C(C[C@H](OC(=O)/C(C)=C\\C)[C@@H]12)C(=O)O3", "note": "(stereo not given in full)", "activity change, negative = cytotoxicity": "-21.7% [at 38.5 µM]"},
      {"compound": "COc1ccc(-c2nc(-c3cc(C(F)(F)F)cc(C(F)(F)F)c3)n(Cc3ccc(C(N)=O)cc3)c2-c2ccc(OC)cc2)cc1", "activity change, negative = cytotoxicity": "-11.8%"},
      {"compound": "CNc1cc(OC)c(C(=O)N[C@@H]2CCN(Cc3ccccc3)[C@@H]2C)cc1Cl", "activity change, negative = cytotoxicity": "14.5%"},
      {"compound": "CCOC(=O)CCC(=O)O[C@H]1[C@H](O[C@@H]2[C@@H](C)[C@H](O[C@H]3C[C@@](C)(OC)[C@@H](O)[C@H](C)O3)[C@@H](C)C(=O)O[C@H](CC)[C@@](C)(O)[C@H](O)[C@@H](C)C(=O)[C@H](C)CC2(C)O)O[C@H](C)C[C@@H]1N(C)C", "note": "(stereo not given in full)", "activity change, negative = cytotoxicity": "18.8%"},
      {"compound": "C=C(C(=O)O)C1CC2=C(C)C(=O)CC2C(C)CC1O", "note": "(stereo not given)", "activity change, negative = cytotoxicity": "-25.6%"},
      {"compound": "Cc1cc(CN)cc(C)c1NC(=O)c1ccc(-c2cc(Cl)ccc2Cl)o1", "activity change, negative = cytotoxicity": "-1.62%"},
      {"compound": "CC(C)c1ccc(NC(=O)C(c2ccccc2)N(C)C(=O)Cc2c[nH]c3ccccc23)cc1", "note": "(stereo not given)", "activity change, negative = cytotoxicity": "0.919%"},
      {"compound": "Cc1cc(C)c(NC(=O)N(Cc2ccc3c(c2)Cc2ccccc2-3)C2CCCCCC2)c(C)c1", "activity change, negative = cytotoxicity": "-21.3%"},
      {"compound": "CN(Cc1ccc(C(=O)O)cc1)c1ccc(OCc2c(-c3c(Cl)cccc3Cl)noc2C2CC2)nc1C(F)(F)F", "activity change, negative = cytotoxicity": "38.4%"},
      {"compound": "C[N+]1(C)[C@@H]2CC[C@H]1CC(OC(=O)C(O)c1ccccc1)C2", "note": "(stereo not given in full)", "activity change, negative = cytotoxicity": "-1.66%"},
      {"compound": "CC1CCN(c2cc(NC(=O)c3ccccc3)ncn2)CC1", "activity change, negative = cytotoxicity": "14.9%"},
      {"compound": "COc1cc2nc(-c3cc(F)ccc3O)nc(N[C@@H]3CNC[C@H]3C(C)(C)O)c2cc1OC", "activity change, negative = cytotoxicity": "-8.03%"},
      {"compound": "COc1c(N2CC3CCCNC3C2)c(F)cc2c(=O)c(C(=O)O)cn(C3CC3)c12", "note": "(stereo not given)", "activity change, negative = cytotoxicity": "14.2%"},
      {"compound": "COc1ccc(-c2c(C)c(C(=O)NN3CCCCC3)nn2-c2ccc(Cl)cc2Cl)cc1", "activity change, negative = cytotoxicity": "-0.885%"}
    ]}
  ]
}
